High-throughput results as filed in PubChem BioAssay.
Shown are actives, neighbours in structure and some others; about 4.1% of the full set was active somewhere.
CHT block: inhibits the human high affinity choline transporter | Q9GZV3 | CHT-expressing cells, membrane potential dye, choline response; stronger effect = lower value | B-score at 10 µM | hit rate 0.86% among 310,000 | AID 488975;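 active = B-score over 3 SD under the library average, and starting fluorescence ratio not unusually high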;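 note: choline stimulus applied at its EC90 after an EC20 pre-addition; B-score computed on integrated fluorescence ratio after choline addition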
Target sequence (Q9GZV3 whole entry, looked up): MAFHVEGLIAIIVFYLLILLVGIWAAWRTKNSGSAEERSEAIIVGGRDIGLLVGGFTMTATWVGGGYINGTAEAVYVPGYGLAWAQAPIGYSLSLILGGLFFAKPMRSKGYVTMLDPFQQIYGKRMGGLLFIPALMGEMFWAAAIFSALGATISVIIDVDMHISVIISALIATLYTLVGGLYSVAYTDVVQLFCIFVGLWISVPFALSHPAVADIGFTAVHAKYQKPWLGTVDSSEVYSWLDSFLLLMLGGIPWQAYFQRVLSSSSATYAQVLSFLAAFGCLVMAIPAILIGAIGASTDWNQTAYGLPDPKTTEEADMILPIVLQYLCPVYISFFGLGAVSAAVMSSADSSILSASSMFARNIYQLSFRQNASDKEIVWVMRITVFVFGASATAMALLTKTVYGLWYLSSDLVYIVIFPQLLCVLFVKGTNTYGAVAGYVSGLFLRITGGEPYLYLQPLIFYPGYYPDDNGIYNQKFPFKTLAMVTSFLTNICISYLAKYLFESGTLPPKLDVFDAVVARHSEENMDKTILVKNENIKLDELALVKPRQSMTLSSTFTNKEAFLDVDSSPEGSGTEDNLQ
MEKK2mut PB1 HTS: signal of MEK5 binding to mutant human MEKK2 PB1 domain; bead flow cytometry, Alexa488-MEK5 binding to MEKK2 mutant; percent response, % at 10 µM; hit rate 0.35% among 290,000; in the data active = percent response above about 24%, passing the limit was not always enough
SUMO Mot1 rescue: SUMOylation pathway inhibition by Mot1-301 growth rescue | S. cerevisiae Mot1-301 growth rescue, ATP luminescence, 38.5C; percent above DMSO median, 100 means doubled | hit rate 1% among 320,000 | growth rescue, % at 18.8 µM | AID 2716;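 active = every valid replicate shows activation above 250% relative to neutral control wells; inactive = the rest, any valid replicate at or below 250%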
CHT PAM: allosteric activators of human choline transporter CHT. Q9GZV3. CHT-expressing cells, membrane potential dye, choline EC20; stronger effect = higher value; LV-AA mutant CHT in HEK293 cells. B-score at 10 µM. hit rate 0.49% among 310,000. AID 488977;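 active = initial fluorescence not abnormally high and integrated response B-score, plate-corrected, over 3 SD above library mean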
MEKK2wt PB1 HTS: raises or lowers MEK5 binding to wildtype human MEKK2 PB1 domain. bead flow cytometry, Alexa488-MEK5 binding to MEKK2 WT; actives lie on both sides. binding response (% of control), % at 10 µM. hit rate 1.1% among 290,000; in the data active = binding response below about 67% or above about 130%
MEKK3 PB1 HTS: MEKK3-MEK5 PB1 interaction, increase or decrease; Q99759; bead-based flow cytometry, Alexa488-MEK5 binding to MEKK3; actives lie on both sides; 0 = blocked by unlabeled MEK5, 100 = vehicle; binding response (% of control), % at 10 µM; hit rate 1.4% among 290,000;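 active = binding response more than 3 SD above or below the average of its plate-row segment, actives on both sides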;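 note: Alexa488 bead fluorescence after subtracting the streptavidin-only scavenger bead signal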
MEKK2wt confirm: raises or lowers MEK5 binding to wildtype human MEKK2, retest; shares compounds with MEKK3 PB1 HTS; bead flow cytometry, Alexa488-MEK5 binding to MEKK2 WT; actives lie on both sides; binding response (% of control), % at 10 µM; hit rate 2.4% among 5,900; AID 1892; in the data active = binding response below about 16% or above about 210%; inactive = in between
MEKK2mut confirm: signal of MEK5 binding to mutant human MEKK2, retest | bead flow cytometry, Alexa488-MEK5 binding to MEKK2 mutant | shares compounds with MEKK3 PB1 HTS | percent response, % at 10 µM | hit rate 2% among 5,900 | AID 1893; in the data active = percent response mostly above about 71%, no sharp cut-off; inactive = mostly below about 38%;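 note: higher means compound restores mutant binding toward wildtype level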
MEKK3-MEK5 inh: confirmation of inhibitors of MEK5 binding to human MEKK3; shares compounds with MEKK3 PB1 HTS; binding response (% of control), % at 10 µM; bead flow cytometry, Alexa488-MEK5 binding to MEKK3; stronger effect = lower value; hit rate 1.8% among 5,900; AID 1894;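 active = binding response below 72% of control, or above a set upper limit, though filed actives all read lower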
Each line names hits and unclear results; the compound was inactive in the other large screens (follow-up assays come after a bar, where shown); [ ] = remark or other dose.

COC(=O)c1ccc2c(c1)C(C)(C)C(/C=C/c1ccccc1O)=[N+]2C	CHT PAM 7.2, MEKK2wt PB1 HTS -1.0[inhibitor] | MEKK2wt confirm inactive | MEKK2mut confirm inactive | MEKK3-MEK5 inh inactive
CSc1nc(N)nc2c1ncn2CC(=O)NCC1CCCO1 (centres undefined)	none (no result: CHT block, MEKK2mut PB1 HTS, CHT PAM, MEKK2wt PB1 HTS, MEKK3 PB1 HTS)
C=CCNC(=O)c1onc(CSc2ccccc2)c1C(=O)O	none
CC(C)CC(=O)Nc1ccccc1N1CCN(c2ccccc2)CC1	none
COCC(C)NC(=O)C1c2ccccc2Oc2ccccc21 (centres undefined)	none
CCCCOc1ccc(CSC2=NCCN2)cc1[N+](=O)[O-]	none
COc1cccc(C(=O)NCC(c2ccco2)N2CCc3ccccc3C2)c1 (centres undefined)	none (no result: MEKK2mut PB1 HTS, MEKK2wt PB1 HTS, MEKK3 PB1 HTS)
O=S(=O)(/C=C/c1ccccc1)N1CCN(c2cccc(Cl)c2)CC1	none
CN(C)CCCN(C(=O)c1sc2ccccc2c1Cl)c1nc2c(F)cccc2s1	MEKK2mut PB1 HTS 139, MEKK2wt PB1 HTS 325 | MEKK2wt confirm inactive | MEKK2mut confirm inactive | MEKK3-MEK5 inh inactive
COc1ccc(C)cc1Nc1n[n+](-c2ccccc2)c(-c2cc(OC)c(OC)cc2Br)s1	MEKK2mut PB1 HTS 26, MEKK2wt PB1 HTS 134 | MEKK2wt confirm inactive | MEKK2mut confirm inactive | MEKK3-MEK5 inh inactive
O=C(CSc1nc2ncc(Br)cc2[nH]1)c1ccc([N+](=O)[O-])cc1	MEKK3 PB1 HTS 132.0 | MEKK2wt confirm inactive | MEKK2mut confirm inactive | MEKK3-MEK5 inh inactive
Cc1ccc(-c2nc(N3CCN(C)CC3)c3ccccc3n2)cc1	none
O=C(Nc1cc(C(F)(F)F)ccc1F)C1CCCCC1	MEKK3 PB1 HTS 72[inhibitor] | MEKK2wt confirm inactive | MEKK2mut confirm inactive | MEKK3-MEK5 inh inactive
O=C(/C=C/c1ccc(Br)cc1)c1ccc(NC2=NCCCS2)cc1	none
Cc1ccc(C)c(N(CC(=O)NCc2ccc3c(c2)OCO3)C(=O)CCC(=O)Nc2ccccn2)c1	MEKK3 PB1 HTS 82[inhibitor] | MEKK2wt confirm inactive | MEKK2mut confirm inactive | MEKK3-MEK5 inh inactive
COc1cc(CCCN2C(=S)NC[C@@H]2Cc2ccccc2)cc(OC)c1OC	MEKK2wt PB1 HTS 0.0[inhibitor], MEKK3 PB1 HTS 1.0[inhibitor] | MEKK2wt confirm inactive | MEKK2mut confirm inactive | MEKK3-MEK5 inh inactive
CCOC(=O)C1=C(c2ccccc2)OC(N)=C(C#N)C1c1cccs1 (centres undefined)	none
Cn1ncc([N+](=O)[O-])c1C(=O)N1CCOCC1	none
C=CCOc1ccc(/C=C2\N=C(C)OC2=O)cc1OC	MEKK2wt PB1 HTS 53[inhibitor], MEKK3 PB1 HTS 61[inhibitor] | MEKK2wt confirm inactive | MEKK2mut confirm inactive | MEKK3-MEK5 inh inactive
CCCCCCc1cc2cc(-c3nnc(-c4ccccc4O)o3)c(=O)oc2cc1O	MEKK2wt PB1 HTS 71[inhibitor] | MEKK2wt confirm inactive | MEKK2mut confirm inactive | MEKK3-MEK5 inh inactive
Cc1nn(C(C)C(=O)NCCc2ccccc2)c(=O)c2cc3occc3n12 (centres undefined)	none
COc1cccc(OC)c1-c1nn2c(-c3cc(-c4ccccc4)n[nH]3)nnc2s1	MEKK3 PB1 HTS 78[inhibitor] | MEKK2wt confirm inactive | MEKK2mut confirm inactive | MEKK3-MEK5 inh 48
C/C(=N\n1cnnc1)c1ccc(C#N)cc1	none
Cc1ccc(C2=NN(S(C)(=O)=O)C(c3ccc4c(c3)OCO4)C2)cc1 (centres undefined)	MEKK3 PB1 HTS 10[inhibitor] (no result: MEKK2wt PB1 HTS) | MEKK2wt confirm inactive | MEKK2mut confirm inactive | MEKK3-MEK5 inh inactive
CCOc1ccc(Cn2ccnc2)cc1[N+](=O)[O-]	MEKK3 PB1 HTS 129 | MEKK2wt confirm inactive | MEKK2mut confirm inactive | MEKK3-MEK5 inh inactive
CCOc1cc(CNCCCN2CCOCC2)cc(Br)c1OCC(=O)Nc1cccc(C(F)(F)F)c1	MEKK2mut PB1 HTS 31, MEKK2wt PB1 HTS 162 | MEKK2wt confirm inactive | MEKK2mut confirm inactive | MEKK3-MEK5 inh inactive
CCOC(=O)c1c(NC(=O)C(=O)N/N=C/c2ccccc2OC)sc2c1CCCCC2	none
Cc1cc(C(=O)OCC(=O)N2CCc3ccccc32)ccc1[N+](=O)[O-]	none (no result: CHT block, MEKK2mut PB1 HTS, CHT PAM, MEKK2wt PB1 HTS, MEKK3 PB1 HTS)
CC(=O)Nc1ccc(N=Cc2c(O)c(C(=O)Nc3ccccc3)cc3ccccc23)cc1	MEKK2wt PB1 HTS 10[inhibitor] | MEKK2wt confirm inactive | MEKK2mut confirm inactive | MEKK3-MEK5 inh inactive
CCOC(=O)N1CCN(c2c(N3CCN(c4cccc(C)c4C)CC3)c(=O)c2=O)CC1	none (no result: CHT block, SUMO Mot1 rescue, CHT PAM)
O=C(Cc1ccc([N+](=O)[O-])cc1)Nc1nnc(C2CC2)s1	MEKK3 PB1 HTS 171 | MEKK2wt confirm inactive | MEKK2mut confirm inactive | MEKK3-MEK5 inh inactive
Cc1ccc(C(=O)NCCc2nnc3ccc(SCC(=O)Nc4c(C)cc(C)cc4C)nn23)cc1	MEKK3 PB1 HTS 133 | MEKK2wt confirm inactive | MEKK2mut confirm inactive | MEKK3-MEK5 inh inactive
COC(=O)C(Cc1ccccc1)NC(=O)C12CC3CC(CC(C3)C1)C2 (centres undefined)	MEKK3 PB1 HTS 134 | MEKK2wt confirm inactive | MEKK2mut confirm inactive | MEKK3-MEK5 inh inactive
N=c1n(CCN2CCOCC2)c2ccccc2n1CC(=O)c1cccc([N+](=O)[O-])c1	MEKK2wt PB1 HTS 22[inhibitor], MEKK3 PB1 HTS 12[inhibitor] | MEKK2wt confirm inactive | MEKK2mut confirm inactive | MEKK3-MEK5 inh inactive
CCc1nnc(SCC(=O)NC2CC2)n1CC	none
COc1ccc(C2CC(=O)Oc3c(C(CCN4CCCC(C)C4)c4ccc(N(C)C)cc4)c(OC)cc(OC)c32)cc1 (centres undefined)	MEKK2wt PB1 HTS 152 | MEKK2wt confirm inactive | MEKK2mut confirm inactive | MEKK3-MEK5 inh inactive
Cc1ccc(OCC(O)CNS(=O)(=O)c2ccccc2C(=O)O)cc1 (centres undefined)	MEKK3 PB1 HTS 71[inhibitor] | MEKK2wt confirm inactive | MEKK2mut confirm inactive | MEKK3-MEK5 inh inactive
COc1ccc(Cn2nnnc2C(c2ccccn2)N2CCN(c3cc(Cl)ccc3C)CC2)cc1 (centres undefined)	none
O=C1NC2(CCCC2)N=C1c1ccc(F)cc1	MEKK3 PB1 HTS 122 | MEKK2wt confirm inactive | MEKK2mut confirm inactive | MEKK3-MEK5 inh inactive
N=C(N)SCP(=O)(c1ccccc1)c1ccccc1	none
O=C(Cn1c2c(c(=O)n3ncnc13)CCC2)N/N=C/c1ccc(Cl)cc1	MEKK3 PB1 HTS 48[inhibitor] | MEKK2wt confirm inactive | MEKK2mut confirm inactive | MEKK3-MEK5 inh inactive
CS(=O)(=O)N1N=C(c2ccc(Br)cc2)CC1c1ccc2c(c1)OCO2 (centres undefined)	MEKK2mut PB1 HTS 83, MEKK2wt PB1 HTS 14 | MEKK2wt confirm inactive | MEKK2mut confirm inactive | MEKK3-MEK5 inh inactive
Cc1cc(C2=NNC(=NC3CC3)SC2)c(C)n1-c1c(C)n(C)n(-c2ccccc2)c1=O	none
CCOCCCNC(=O)C(NC(=O)c1ccccc1O)c1ccc(Cl)cc1 (centres undefined)	none
COc1ccc(CCN2CC(C(=O)NCCCn3nc(C)cc3C)CCC2=O)cc1 (centres undefined)	none
Cn1ncc2c(NNC(=O)c3ccccc3Cl)ncnc21	MEKK3 PB1 HTS 129 | MEKK2wt confirm inactive | MEKK2mut confirm inactive | MEKK3-MEK5 inh inactive
COc1ccc2cc(/C=N/O)c(Cl)nc2c1	MEKK3 PB1 HTS 67[inhibitor] | MEKK2wt confirm inactive | MEKK2mut confirm inactive | MEKK3-MEK5 inh inactive
CCC(=O)Nc1cccc(C2=NOC3(C2)C[C@@H](C(N)=O)N(C(=O)CC(c2ccccc2)c2ccccc2)C3)c1 (some centres undefined)	none
Cc1ccc(C)c(CN2CCC(CNC(=O)Nc3ccc(Br)cc3F)CC2)c1	MEKK2wt PB1 HTS 140 | MEKK2wt confirm inactive | MEKK2mut confirm inactive | MEKK3-MEK5 inh inactive
COc1cccc(CC(=O)Nc2nc3ccccc3[nH]2)c1	MEKK2mut PB1 HTS 112 (no result: MEKK2wt PB1 HTS) | MEKK2wt confirm inactive | MEKK2mut confirm inactive | MEKK3-MEK5 inh inactive
CC(=O)N1CCN(C(=O)c2cccc(S(=O)(=O)N3CCN(c4ccccc4)CC3)c2)CC1	none (no result: CHT block, MEKK2mut PB1 HTS, CHT PAM, MEKK2wt PB1 HTS, MEKK3 PB1 HTS)
Cc1noc(C)c1CSc1ncnc2ccccc12	none
